Laboratory results reported in PubChem BioAssay (Tox21).
Several values for one entry are separate records, joined by “and”; a condition that tells them apart may be missing. Equal entries are not always repeated. Records with an inconclusive call do not appear. Entries that show only a call come without a potency. Activity calls are given as the source filed them. Calls follow the shape of the dose curve; as a rule, active = well fitted activation curve with a large enough effect in the repeat runs; inconclusive = weak or mixed curves; inactive = flat fitted curve, though single readings scatter.

Assay: A CellTox Green Cytotoxicity Assay to monitor cytotoxicity in HEK293 cells - 16 hour (AID 1224888); also: nearly all actives have a fitted effect of over 35% in size
Conditions: CellTox Green fluorescence; series mostly up to 76.8 µM
Summary of the method: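 Fluorescence intensity, read at 0, 8, 16, 24, 32 and 40 h of compound treatment, reflected dye binding to DNA of dead HEK293 cells; compounds (23 nL, DMSO) were added 5 h after plating cells with reagent.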
Potency is read from the fitted curve at half-maximal effect.

SMILES | Potency
Cc1cc(Cc2cc(C)cc(C(C)(C)C)c2O)c(O)c(C(C)(C)C)c1 | 49.2 µM (active)
CCn1cc(C(=O)O)c(=O)c2cc(F)c(N3CCNC(C)C3)c(F)c21 (stereo unspecified) | inactive
Nc1cc(Cl)c(-c2cc(Cl)c(N)cc2Cl)cc1Cl | inactive
NC12CC3CC(CC(C3)C1)C2 | inactive
CC(C)CCOC(=O)c1ccc(N(C)C)cc1 | inactive
CC(C)C(=O)c1c(C(C)C)nn2ccccc12 | inactive
CC(=O)Nc1ccc(C(=O)CCl)cc1 | inactive
Cc1scc2c1N(C(=O)CN1CCN(C)CC1)c1ccccc1NC2=O | inactive
O=C1OC2(c3ccc(O)cc3Oc3cc(O)ccc32)c2ccccc21 | 616 nM (active) and 1.2 µM (active)
CC1=C(C=O)C(C)(C)CC=C1 | inactive
Nc1ccc2cc3ccccc3cc2c1 | inactive
Cc1cc(C2(c3cc(C)c(O)cc3C)OS(=O)(=O)c3ccccc32)c(C)cc1O | inactive
CC(=O)N[C@@H](CS)C(=O)O | inactive
c1ccc2cc3c(ccc4ccccc43)cc2c1 | inactive
COc1ccc(CCN2CCC(Nc3nc4ccccc4n3Cc3ccc(F)cc3)CC2)cc1 | 35.4 µM (active) and 26.8 µM (active)
c1ccc2c(c1)CCCC2C1=NCCN1 (stereo unspecified) | inactive
CCn1c2ccccc2c2cc(N)ccc21 | inactive
CC1COC(=O)O1 (stereo unspecified) | inactive
Cc1cccc([N+](=O)[O-])c1C(=O)O | inactive
CO[Si](OC)(OC)c1ccccc1 | inactive
CCC(C)(Oc1ccc(C2(c3ccc(OC(C)(CC)C(=O)O)cc3)CCCCC2)cc1)C(=O)O (stereo unspecified) | inactive
